# Test results as given in PubChem BioAssay (EPA / NIEHS).
# “And” between values parts separate entries of the source, which are not always exact repeats. Equal entries are not always repeated. Some compounds were tested as several samples or in several runs, with calls that do not always agree. The source made the active and inactive calls. The calls were made as follows: active = hit-call score of the fitted dose curve at least 0.9, where 1 is the maximum; inactive = score below 0.9.
# How the values were obtained:
# [1] = ATG_DR4_LXR_CIS: Attagene CIS-FACTORIAL HepG2 Assay for human Liver X Receptor (LXR), DR4 submotif (AID 2282929); conditions: HepG2 Attagene DR4 cis-reporter, mRNA transcription; AC50: actives raise or lower the signal unless noted; outcome: actives raise or lower the signal unless noted
# Method in brief: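 Cells were transfected with multiple reporter transcription units, exposed to chemicals for 24 hours, then lysed for RNA. Reporter mRNA induction was measured by RT-PCR with capillary electrophoresis detection and fitted in both directions relative to DMSO.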
# [2] = biological target: Aryl hydrocarbon receptor (Homo sapiens) (UniProt P35869); assay: ATG_Ahr_CIS: Attagene CIS-FACTORIAL HepG2 Assay for human Aryl Hydrocarbon Receptor (Ahr) (AID 2282930); conditions: HepG2 AhR cis-factorial reporter transcription; actives raise or lower the signal
# Method in brief: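 HepG2 cells transiently transfected with cis-element-driven multiplexed reporter units; endogenous AhR activity read as reporter mRNA 24 h after dosing, via RT-PCR, 6-FAM labelling, HpaI digestion and capillary electrophoresis. Bidirectional fit relative to DMSO.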
# [3] = ATG_AP_1_CIS: Attagene CIS-FACTORIAL HepG2 Assay for human Activator Protein 1 (AP-1) (AID 2282931); conditions: HepG2 Attagene cis-factorial AP-1 reporter mRNA; actives raise or lower the signal
# Method in brief: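 Endogenous transcription-factor activity in human HepG2 liver cells is read through a cis-promoter reporter transcript, sampled 24 h after dosing. Detection uses RT-PCR with capillary electrophoresis; values come from bidirectional fitting relative to DMSO.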
# [4] = ATG_AP_2_CIS: Attagene CIS-FACTORIAL HepG2 Assay for human Activator Protein 2 (AP-2) (AID 2282932); conditions: HepG2 AP-2 cis-reporter, Attagene transcription factor profiling; AC50: actives raise or lower the signal unless noted; outcome: actives raise or lower the signal unless noted
# Method in brief: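 Read-out: fluorescent reporter mRNA via RT-PCR and capillary electrophoresis, 24 h post-dose in transiently transfected HepG2. Endogenous factors drive cis-promoter reporters; gain or loss of signal fitted bidirectionally against DMSO.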
# [5] = ATG_BRE_CIS: Attagene CIS-FACTORIAL HepG2 Assay for human Bone Morphogenetic Protein (BMP) Response Element (BRE) (AID 2282933); conditions: HepG2 BMP response element reporter, Attagene transcription factor profiling; actives raise or lower the signal
# Method in brief: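 Fluorescence-labelled reporter cDNA fragments, separated by capillary electrophoresis, gave the signal for this component of a 52-readout multiplex. HepG2 cells were transfected, exposed to chemicals for 24 h, and compared with DMSO using bidirectional fitting.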
# [6] = biological target: Retinoic acid receptor alpha (Homo sapiens) (UniProt P10276); assay: ATG_DR5_RAR_CIS: Attagene CIS-FACTORIAL HepG2 Assay for human Retinoic Acid Receptor Alpha (RARE), DR5 submotif (AID 2282934); conditions: HepG2 Attagene cis-factorial RARE DR5 reporter, mRNA; actives raise or lower the signal
# Method in brief: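 HepG2 cells transiently transfected with multiplexed reporter units; DR5 cis-element drives reporter through endogenous transcription factors. After 24 h dosing, reporter mRNA quantified by RT-PCR, fluorescent labeling, HpaI digestion and capillary electrophoresis; bidirectional fitting versus DMSO.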
# [7] = biological target: Transcription factor E2F1 (Homo sapiens) (UniProt Q01094); assay: ATG_E2F_CIS: Attagene CIS-FACTORIAL HepG2 Assay for human E2F Transcription Factor 1 (AID 2282935); conditions: HepG2 Attagene cis-reporter, E2F reporter RNA transcripts; actives raise or lower the signal
# Method in brief: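 Transient MRTU transfection of HepG2; 24 h compound exposure; RNA → oligo(dT) RT → PCR → FAM label → HpaI cut → CE fluorescence. Gain/loss of signal fit against DMSO.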
# [8] = ATG_E_Box_CIS: Attagene CIS-FACTORIAL HepG2 Assay for human Enhancer Box (E-box) (AID 2282936); conditions: HepG2 E-box cis-reporter transcription, actives raise or lower the signal
# Method in brief: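 Transiently transfected HepG2, endogenous TF-driven reporters, 24 h dosing. Readout: RT-PCR plus capillary electrophoresis of fluorescent reporter fragments. Gain or loss of signal fitted bidirectionally against DMSO baseline.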
# [9] = ATG_M_61_CIS: Attagene CIS-FACTORIAL HepG2 Assay for M61 Transcription Factor (Internal Marker) (AID 2282937); conditions: HepG2 Attagene CIS-FACTORIAL M61 internal marker reporter; actives raise or lower the signal
# Method in brief: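 Cells were transfected with reporter units under cis-regulatory promoters, treated with chemicals for 24 h, then lysed for RNA. Reporter transcripts were quantified by RT-PCR and capillary electrophoresis, and activity was fitted bidirectionally against DMSO.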
# [10] = ATG_EGR_CIS: Attagene CIS-FACTORIAL HepG2 Assay for human Early Growth Response 1 (EGR1) (AID 2282938); conditions: HepG2 Attagene CIS-FACTORIAL EGR reporter mRNA; actives raise or lower the signal
# Method in brief: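 Endogenous TF activity in HepG2 liver cells was gauged through cis-promoter reporter constructs transiently transfected. After 24 h dosing, reporter mRNA was quantified by RT-PCR and capillary electrophoresis, and curves fitted in both directions versus DMSO.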
# [11] = ATG_M_19_CIS: Attagene CIS-FACTORIAL HepG2 Assay for M19 Transcription Factor (Internal Marker) (AID 2282939); conditions: HepG2 Attagene CIS-FACTORIAL M19 internal marker reporter; actives raise or lower the signal
# Method in brief: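 HepG2, MRTU transient transfection, 24 h dosing. Total RNA → RT-PCR → 6-FAM primer extension → HpaI digest → CE fluorescence. Bidirectional curve fit, DMSO negative control.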
# [12] = ATG_ERE_CIS: Attagene CIS-FACTORIAL HepG2 Assay for Estrogen Response Element (ERE) (AID 2282940); conditions: HepG2 ERE cis-reporter, Attagene RNA transcript; actives raise or lower the signal
# Method in brief: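 After a 24 h chemical treatment, RNA from reporter-transfected HepG2 cells is reverse-transcribed, PCR-amplified and fluorescently labelled. Fragments separated by capillary electrophoresis give reporter signal; DMSO serves as negative control.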
# [13] = ATG_Ets_CIS: Attagene CIS-FACTORIAL HepG2 Assay for human Erythroblast Transformation Specific (ETS) (AID 2282941); conditions: HepG2 ETS cis-reporter transcription; AC50: actives raise or lower the signal unless noted; outcome: actives raise or lower the signal unless noted
# Method in brief: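 RT-PCR/capillary electrophoresis fluorescence read-out of reporter mRNA; HepG2 transient multi-reporter transfection; 24 h compound exposure; gain or loss of signal fitted bidirectionally relative to DMSO.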
# [14] = biological target: Hepatocyte nuclear factor 3-beta (Homo sapiens) (UniProt Q9Y261); assay: ATG_FoxA2_CIS: Attagene CIS-FACTORIAL HepG2 Assay for human Forkhead box A2 (FOXA2) (AID 2282942); conditions: HepG2 cis-reporter transcription factor activity, 24 h; actives raise or lower the signal
# Method in brief: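 Endogenous transcription factor activity was read in HepG2 cells carrying transiently transfected cis-promoter reporter units. After 24 h dosing, reporter mRNA was quantified by RT-PCR and capillary electrophoresis, and values fitted bidirectionally versus DMSO.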
# [15] = ATG_FoxO_CIS: Attagene CIS-FACTORIAL HepG2 Assay for human Forkhead box O (FoxO) (AID 2282943); conditions: HepG2 Attagene cis-reporter, FoxO element, mRNA; actives raise or lower the signal
# Method in brief: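 HepG2 cells transiently transfected with cis-element-driven reporter units report endogenous FoxO activity. After 24 h chemical exposure, reporter mRNA quantified by RT-PCR, fluorescent labeling, HpaI digestion and capillary electrophoresis; bidirectional fit versus DMSO.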
# [16] = ATG_GATA_CIS: Attagene CIS-FACTORIAL HepG2 Assay for human GATA Binding Protein (AID 2282944); conditions: HepG2 GATA cis-element reporter, Attagene multiplex mRNA; actives raise or lower the signal
# Method in brief: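 Cells: HepG2, transiently transfected with cis-regulated reporter transcription units. Exposure: 24 h. Detection: RT-PCR plus capillary electrophoresis of FAM-labeled fragments. Analysis: bidirectional, DMSO as baseline.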
# [17] = ATG_GLI_CIS: Attagene CIS-FACTORIAL HepG2 Assay for human Zinc Finger Protein GLI1 (AID 2282945); conditions: HepG2, Attagene cis-factorial reporter mRNA, GLI element; actives raise or lower the signal
# Method in brief: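 Transiently transfected HepG2 cells report endogenous transcription factor activity via cis-element-driven reporter units. After 24 h compound exposure, reporter mRNA was measured by RT-PCR with capillary electrophoresis; bidirectional fitting against DMSO baseline.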
# [18] = biological target: Bile acid receptor (Homo sapiens) (UniProt Q96RI1); assay: ATG_IR1_CIS: Attagene CIS-FACTORIAL HepG2 Assay for human Nuclear Receptor Subfamily 1 Group H Member 4 (NR1H4), IR1 submotif (AID 2282946); conditions: IR1 reporter transcription, actives raise or lower the signal
# Method in brief: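 Fluorescence of capillary-separated, HpaI-digested RT-PCR reporter products gave IR1-element mRNA induction in HepG2 cells 24 h after dosing. Endogenous transcription factors drove the cis-regulated reporters; activity was fitted bidirectionally against DMSO.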
# [19] = ATG_GRE_CIS: Attagene CIS-FACTORIAL HepG2 Assay for human Glucocorticoid Response Elements (GRE) (AID 2282947); conditions: HepG2 GRE cis-reporter, Attagene multiplex mRNA; AC50: actives raise or lower the signal unless noted; outcome: actives raise or lower the signal unless noted
# Method in brief: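 Read-out: fluorescent reporter-transcript fragments separated by capillary electrophoresis after RT-PCR. Transiently transfected HepG2 cells carrying cis-element-driven reporter units were dosed for 24 h; gain or loss of signal fitted against DMSO control.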
# [20] = ATG_ISRE_CIS: Attagene CIS-FACTORIAL HepG2 Assay for human Interferon Regulatory Factor 1 (IRF1) binding to an Interferon-Stimulated Response Element (ISRE) (AID 2282948); conditions: HepG2 ISRE cis-reporter (Attagene), mRNA transcription readout; actives raise or lower the signal
# Method in brief: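 Read-out: fluorescent RT-PCR products resolved by capillary electrophoresis, reporting endogenous transcription factor activity via ISRE-driven reporter mRNA in transfected HepG2 cells dosed for 24 h; gain or loss fitted relative to DMSO.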
# Bile acid receptor (Homo sapiens), sequence (Q96RI1 whole entry, looked up): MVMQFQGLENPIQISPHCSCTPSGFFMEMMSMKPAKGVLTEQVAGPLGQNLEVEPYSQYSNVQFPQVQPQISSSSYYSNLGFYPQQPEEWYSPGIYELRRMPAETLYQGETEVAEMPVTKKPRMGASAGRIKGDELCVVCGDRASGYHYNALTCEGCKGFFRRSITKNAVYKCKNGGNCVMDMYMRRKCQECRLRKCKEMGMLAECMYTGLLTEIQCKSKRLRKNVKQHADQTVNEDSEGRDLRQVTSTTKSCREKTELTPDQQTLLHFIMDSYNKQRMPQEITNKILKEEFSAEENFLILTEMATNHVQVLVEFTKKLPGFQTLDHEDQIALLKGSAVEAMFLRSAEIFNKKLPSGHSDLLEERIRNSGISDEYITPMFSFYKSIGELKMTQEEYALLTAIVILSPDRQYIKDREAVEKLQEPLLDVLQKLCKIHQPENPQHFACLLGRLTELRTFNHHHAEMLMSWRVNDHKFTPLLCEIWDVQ
# Hepatocyte nuclear factor 3-beta (Homo sapiens), sequence (Q9Y261 whole entry, looked up): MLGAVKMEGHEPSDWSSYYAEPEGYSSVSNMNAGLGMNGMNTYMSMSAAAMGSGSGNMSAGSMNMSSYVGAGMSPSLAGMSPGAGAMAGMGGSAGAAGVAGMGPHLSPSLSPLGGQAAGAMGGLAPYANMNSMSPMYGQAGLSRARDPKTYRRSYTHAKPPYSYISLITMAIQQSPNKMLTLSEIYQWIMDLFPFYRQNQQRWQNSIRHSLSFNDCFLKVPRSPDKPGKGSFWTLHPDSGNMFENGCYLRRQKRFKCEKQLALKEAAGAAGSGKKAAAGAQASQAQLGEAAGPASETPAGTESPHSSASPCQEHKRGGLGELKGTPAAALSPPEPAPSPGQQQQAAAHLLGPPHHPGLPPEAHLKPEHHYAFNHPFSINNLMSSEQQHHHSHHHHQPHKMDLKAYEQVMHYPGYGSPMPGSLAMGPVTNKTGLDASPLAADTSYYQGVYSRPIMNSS
# Retinoic acid receptor alpha (Homo sapiens), sequence (P10276 whole entry, looked up): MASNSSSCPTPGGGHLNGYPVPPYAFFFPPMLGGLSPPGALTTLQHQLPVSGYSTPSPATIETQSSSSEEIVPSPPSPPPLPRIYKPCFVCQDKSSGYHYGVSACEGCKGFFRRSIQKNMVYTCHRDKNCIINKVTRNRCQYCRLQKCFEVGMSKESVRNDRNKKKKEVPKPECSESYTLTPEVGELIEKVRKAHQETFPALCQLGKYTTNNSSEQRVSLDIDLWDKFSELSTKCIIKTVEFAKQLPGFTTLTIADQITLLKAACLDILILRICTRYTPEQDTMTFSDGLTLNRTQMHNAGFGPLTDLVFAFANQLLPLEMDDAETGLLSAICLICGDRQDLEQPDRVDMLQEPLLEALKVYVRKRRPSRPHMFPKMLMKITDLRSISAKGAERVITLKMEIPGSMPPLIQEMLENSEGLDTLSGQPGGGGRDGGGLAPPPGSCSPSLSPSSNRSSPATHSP
# Transcription factor E2F1 (Homo sapiens), sequence (Q01094 whole entry, looked up): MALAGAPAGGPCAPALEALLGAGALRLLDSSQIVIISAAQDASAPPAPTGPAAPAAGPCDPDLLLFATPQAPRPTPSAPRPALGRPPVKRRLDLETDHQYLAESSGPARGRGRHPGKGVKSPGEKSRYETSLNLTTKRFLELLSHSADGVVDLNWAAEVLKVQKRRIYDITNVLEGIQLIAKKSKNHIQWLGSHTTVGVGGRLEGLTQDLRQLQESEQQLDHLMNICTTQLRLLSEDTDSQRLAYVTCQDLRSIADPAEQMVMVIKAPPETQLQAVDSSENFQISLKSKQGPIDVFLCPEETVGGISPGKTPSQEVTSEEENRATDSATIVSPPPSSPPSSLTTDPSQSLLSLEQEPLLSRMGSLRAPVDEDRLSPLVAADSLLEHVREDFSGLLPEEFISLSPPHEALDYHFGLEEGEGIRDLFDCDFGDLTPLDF
# Aryl hydrocarbon receptor (Homo sapiens), sequence (P35869 whole entry, looked up): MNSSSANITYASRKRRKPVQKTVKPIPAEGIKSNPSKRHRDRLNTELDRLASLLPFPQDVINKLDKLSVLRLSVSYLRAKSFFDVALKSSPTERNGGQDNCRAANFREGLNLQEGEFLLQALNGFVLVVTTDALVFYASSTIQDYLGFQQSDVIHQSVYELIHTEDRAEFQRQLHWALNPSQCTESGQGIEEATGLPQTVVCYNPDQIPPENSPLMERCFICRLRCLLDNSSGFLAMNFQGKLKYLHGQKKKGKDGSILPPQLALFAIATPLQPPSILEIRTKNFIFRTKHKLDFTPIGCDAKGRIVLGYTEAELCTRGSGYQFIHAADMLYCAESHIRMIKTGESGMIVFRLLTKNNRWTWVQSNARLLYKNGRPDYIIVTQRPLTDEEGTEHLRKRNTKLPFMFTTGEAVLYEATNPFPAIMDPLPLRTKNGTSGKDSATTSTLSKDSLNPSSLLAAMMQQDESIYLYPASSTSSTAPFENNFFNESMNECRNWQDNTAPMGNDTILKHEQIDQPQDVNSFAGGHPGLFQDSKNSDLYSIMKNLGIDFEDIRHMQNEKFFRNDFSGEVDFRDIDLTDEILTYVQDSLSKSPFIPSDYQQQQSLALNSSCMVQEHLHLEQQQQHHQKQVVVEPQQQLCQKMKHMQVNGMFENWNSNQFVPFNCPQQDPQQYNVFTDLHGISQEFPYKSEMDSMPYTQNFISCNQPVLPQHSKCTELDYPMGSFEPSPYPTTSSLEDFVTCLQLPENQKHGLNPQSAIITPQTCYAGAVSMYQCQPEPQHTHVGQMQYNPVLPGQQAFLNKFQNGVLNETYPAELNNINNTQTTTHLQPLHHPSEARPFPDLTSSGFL
compound,measurement,setting,value
CCOC(=O)c1nc(C(Cl)(Cl)Cl)n(-c2ccc(Cl)cc2Cl)n1,AC50,[1],48.5 µM (active)
same,outcome,[2],inactive
same,AC50,[3],57.8 µM (active)
same,AC50,[4],25.3 µM (active)
same,outcome,[5],inactive
same,outcome,[6],inactive
same,AC50,[7],181 µM (active)
same,outcome,[8],inactive
same,outcome,[9],inactive
same,AC50,[10],100 µM (active)
same,outcome,[11],inactive
same,outcome,[12],inactive
same,AC50,[13],100 µM (active)
same,outcome,[14],inactive
same,outcome,[15],inactive
same,outcome,[16],inactive
same,AC50,[17],164 µM (active)
same,AC50,[18],26.6 µM (active)
same,AC50,[19],169 µM (active)
same,AC50,[20],53.2 µM (active)
CCCCCCC(C)(C)C(=O)O,outcome,[1],inactive
same,outcome,[2],inactive
same,AC50,[3],137 µM (active)
same,outcome,[4],inactive
same,outcome,[5],inactive
same,outcome,[6],inactive
same,outcome,[7],inactive
same,outcome,[8],inactive
same,outcome,[9],inactive
same,AC50,[10],130 µM (active)
same,outcome,[11],inactive
same,AC50,[12],27.6 µM (active)
same,outcome,[13],inactive
same,outcome,[14],inactive
same,outcome,[15],inactive
same,outcome,[16],inactive
same,outcome,[17],inactive
same,outcome,[18],inactive
same,outcome,[19],inactive
same,outcome,[20],inactive
COC(O)c1ccccc1 (centres undefined),outcome,[1],inactive
same,outcome,[2],inactive
same,outcome,[3],inactive
same,outcome,[4],inactive
same,outcome,[5],inactive
same,outcome,[6],inactive
same,outcome,[7],inactive
same,outcome,[8],inactive
same,outcome,[9],inactive
same,outcome,[10],inactive
same,outcome,[11],inactive
same,AC50,[12],18.1 µM (active)
same,outcome,[13],inactive
same,outcome,[14],inactive
same,outcome,[15],inactive
same,outcome,[16],inactive
same,outcome,[17],inactive
same,outcome,[18],inactive
same,outcome,[19],inactive
same,outcome,[20],inactive
CCOC(OCC)C(=O)c1ccccc1,outcome,[1],inactive
same,outcome,[2],inactive
same,outcome,[3],inactive
same,outcome,[4],inactive
same,outcome,[5],inactive
same,outcome,[6],inactive
same,outcome,[7],inactive
same,outcome,[8],inactive
same,outcome,[9],inactive
same,outcome,[10],inactive
same,outcome,[11],inactive
same,AC50,[12],77.6 µM (active)
same,outcome,[13],inactive
same,outcome,[14],inactive
same,outcome,[15],inactive
same,outcome,[16],inactive
same,outcome,[17],inactive
same,outcome,[18],inactive
same,outcome,[19],inactive
same,outcome,[20],inactive
NC(=NCCCCCCN=C(N)/N=C(\N)Nc1ccc(Cl)cc1)/N=C(\N)Nc1ccc(Cl)cc1,outcome,[1],inactive
same,AC50,[2],21.9 µM (active)
same,outcome,[2],inactive
same,AC50,[3],49.5 µM (active)
same,outcome,[3],inactive
same,AC50,[8],26.8 µM (active) and 23.9 µM (active)
same,outcome,[8],inactive
same,outcome,[9],inactive
same,AC50,[10],5.68 µM (active)
same,outcome,[10],inactive
same,AC50,[11],26.1 µM (active)
same,outcome,[11],inactive
same,AC50,[12],4.6 µM (active)
same,outcome,[12],inactive
same,AC50,[13],7.45 µM (active) and 6.93 µM (active)
same,outcome,[13],inactive
same,outcome,[14],inactive
same,AC50,[15],22.9 µM (active)
same,outcome,[15],inactive
same,outcome,[17],inactive
same,AC50,[19],23.2 µM (active) and 25.6 µM (active)
same,outcome,[19],inactive
same,AC50,[20],5.9 µM (active) and 6.55 µM (active)
same,outcome,[20],inactive
C/C=C/C(=O)C1=C(C)CCCC1(C)C,AC50,[1],24.6 µM (active)
same,AC50,[2],72.2 µM (active)
same,AC50,[3],27.6 µM (active)
same,outcome,[4],inactive
same,AC50,[5],27.3 µM (active)
same,outcome,[6],inactive
same,outcome,[7],inactive
same,outcome,[8],inactive
same,outcome,[9],inactive
same,AC50,[10],55.4 µM (active)
same,outcome,[11],inactive
same,outcome,[12],inactive
same,outcome,[13],inactive
same,outcome,[14],inactive
same,AC50,[15],138 µM (active)
same,outcome,[16],inactive
same,AC50,[17],69.7 µM (active)
same,AC50,[18],43.9 µM (active)
same,outcome,[19],inactive
same,AC50,[20],69.9 µM (active)
